Results on 38 compounds are retold here after PubChem BioAssay (NCI).

The panel holds about 83,000 compounds, 20% with a hit somewhere; the sample as a whole holds those more often.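 Cell lines were cultured in 96-well plates, exposed to a single compound concentration, and assessed for percent growth 48 hours later.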 Active and inactive are the calls of the source. How the source made its calls: active means growth percent below 10; inactive means the rest.

The subject of the first experiment is RPMI-8226 leukemia. Kind of experiment: NCI-60 one-dose screen, 48 h (100 = growth as untreated, 0 = no growth, -100 = all killed). Particulars: 10 µM unless noted.
Regarding `CC[n+]1ccc2c(c1)C(=O)c1nccc3c1c-2nc1ccccc13`, the growth is 66.2% (inactive).
For the compound `COc1ccc(-c2csc(NC(=O)CN3CCN(c4cc5c(cc4F)c(=O)c(C(=O)O)cn5C4CC4)CC3)n2)cc1`, the growth is -9.43% (active).
Same read-out and setting: the figure for `O=C1c2cc3c(cc2-c2c1c1cc(F)c(F)cc1c(=O)n2C[C@H](O)CO)OCO3` is -0.801% (active); for `Cn1c2ccccc2c2c3c(c4c5ccccc5n(CCCCCC#N)c4c21)C(=O)N(O)C3=O` it is 0.134% (active).
On the same count and under the same terms, the figure for `CCOC(=O)c1c2c(n3ccc(NC(=O)CCN4CCOCC4)cc13)C(=O)c1ncccc1C2=O` is 31.8% (inactive).
Still for that read-out and setting: the same measure for `Oc1ccccc1N=Cc1c(O)ccc2ccccc12`: 26.5% (inactive).
For the compound `O=c1ccc2cc3ccccc3cc2[nH]1`, the growth is 87.4% (inactive).
Turning to `O=C(Nc1ccc(Oc2ccc(F)cc2)c(Cl)c1)c1cccnc1`, the growth was 87.3% (inactive).
On the same count and under the same terms, the figure for `CCCCCCCCCc1cc(CN2CCCCC2)c(O)c(CN2CCCCC2)c1` is 23.7% (inactive); for `CC/C(Cc1ccccc1)=C(\c1ccc(OCCN2CCCC2)cc1)c1ccc(OC(C)=O)cc1` it is 60.2% (inactive).
Same read-out and setting: the figure for `C=C1CC[C@@H]2[C@](C)(COC(C)=O)[C@H](OC(C)=O)CC[C@@]2(C)[C@@H]1CC(Nc1ccc(S(=O)(=O)Nc2nc(C)cc(C)n2)cc1)C1=CCOC1=O` (stereo partly specified) is 2.24% (active); for `COc1ccc2c(c1)C(=O)/C(=C/c1cccc(OCC(=O)Nc3nc4c(s3)CCCC4)c1)O2` it is -6.7% (active); for `O=C([C@@H](COCc1ccccc1)N1C(=O)[C@@H](N2C(=O)OC[C@@H]2c2ccccc2)[C@H]1/C=C/c1ccccc1)N1CCC(CCN2CCCCC2)CC1` it is 65.2% (inactive).
`O=c1[nH]c(-c2ccccn2)nc2sc3c(c12)CCCCC3`: the growth was 40.2% (inactive).
With `NC1=CC(=O)C(=O)c2ccccc21`, the growth is 79.3% (inactive).
On to `CN1CCOCCOCCOc2ccccc2NC(=O)c2nc(cnc2N)-c2ccc(cc2)S1(=O)=O`, for which the growth was 30.3% (inactive).
Still for that read-out and setting: the figure for `COc1ccc(S(=O)(=O)NCCCNc2nccc(-c3c(-c4cccc(N)c4)nc4sccn34)n2)cc1` is 84% (inactive); for `COc1ccccc1N1CCN(CCn2c(=O)c3c(c4ccccc4n3C)n(C)c2=O)CC1` it is 109% (inactive).
The same measure, in the same setting: the same measure for `COc1cnc2c(c1)C(=O)c1c-2n(CCCBr)c(=O)c2cc([N+](=O)[O-])ccc12`: -12.9% (active); for `O=C(C[C@@H](C(=O)NCc1cccc(C(F)(F)F)c1)N1C(=O)[C@@H](N2C(=O)OC[C@@H]2c2ccccc2)[C@H]1/C=C/c1ccccc1)NC1CCN(Cc2ccccc2)CC1`: -13.7% (active); for `CCCCCCNC(=O)Oc1ccc(/C(=C(\C)c2ccccc2)c2ccc(OCCN(CC)CC)cc2)cc1`: 22.1% (inactive).
Still for that read-out and setting: the figure for `CC#CC#Cc1cccc(=O)o1` is 45.6% (inactive); for `CCCCCCCCCCCCNC(=O)[C@H]1CSC(c2ccc(OC)c(F)c2)N1` (stereo partly specified) it is -53.3% (active).
Take `O=C(CN1CCN(c2cc3c(cc2F)c(=O)c(C(=O)N/N=C/c2ccccc2)cn3C2CC2)CC1)N/N=C\c1ccccc1`: the growth was 39.2% (inactive).
The same measure, in the same setting: the same measure for `CNc1nc(C)c(-c2nc(Nc3cccc(S(N)(=O)=O)c3)ncc2F)s1`: 2.6% (active).
Same read-out and setting: the same measure for `CC1=CC(=O)CC(C)(C)[C@@]1(O)/C=C/[C@@H](C)O`: 109% (inactive); for `CC(=O)Nc1ccc2c(c1)c(NC(C)=O)nn2C(=O)Nc1ccc(Cc2ccccc2)cc1`: 88.8% (inactive); for `Cn1c2ccccc2c2c3c(c4c5ccccc5[nH]c4c21)C(=O)N(N)C3=O`: 57.2% (inactive).
Same read-out and setting: the same measure for `COc1cc(OC)c(/C=C/C(=O)c2c(OC)cc(OC)cc2OC)c(OC)c1`: -6.66% (active); for `CCCCCCCCCCCCCCCCCCNC(=O)[C@H]1CSC(c2ccc(OC)c(F)c2)N1` (stereo partly specified): -46.8% (active); for `O=C1c2cc3c(cc2-c2c1c1cc(Cl)c(Cl)cc1c(=O)n2C[C@H](O)CO)OCO3`: -8.53% (active).
Consider `COc1cc2nc3cc([N+](=O)[O-])ccc3c(NCCCNCC(C)(C)O)c2cc1OC`, for which the growth was -9.27% (active).
On to `CC(C)C1=C[C@@]23CC[C@@H]4[C@](C)(CCC[C@@]4(C)C(=O)OCC#CCN4CCCC4)[C@H]2C[C@@H]1[C@H]1C(=O)OC(=O)[C@H]13`, for which the growth is 80.3% (inactive).
Still for that read-out and setting: the same measure for `CN(C)c1ccc(/C=C(\C#N)c2nc3ccccc3s2)cc1`: 111% (inactive).
The same measure, in the same setting: the figure for `COc1ccc(Cl)cc1Nc1nc(C(F)(F)F)ccc1C(=O)N/N=C/c1cccnc1` is 32.5% (inactive).
Same read-out and setting: the same measure for `CC(=O)C1=C(O)C=C2Oc3c(C(=O)/C=C/c4ccccc4)c(O)c(C)c(O)c3[C@]2(C)C1=O`: 34.9% (inactive); for `Cn1c(=O)c2c(ncn2CC[N+](C)(C)C)n(C)c1=O`: 104% (inactive); for `OC(c1cc(-c2ccccc2)nc2ccc(Cl)cc12)C1CCCCN1` (stereo unspecified): 13.1% (inactive).

Another experiment concerns OVCAR-8 ovarian. Described as above. Particulars: 10 µM unless noted.
`CC[n+]1ccc2c(c1)C(=O)c1nccc3c1c-2nc1ccccc13`: the growth was -11.9% (active).
Same read-out and setting: the figure for `COc1ccc(-c2csc(NC(=O)CN3CCN(c4cc5c(cc4F)c(=O)c(C(=O)O)cn5C4CC4)CC3)n2)cc1` is 9.73% (active); for `O=C1c2cc3c(cc2-c2c1c1cc(F)c(F)cc1c(=O)n2C[C@H](O)CO)OCO3` it is 4.44% (active); for `Cn1c2ccccc2c2c3c(c4c5ccccc5n(CCCCCC#N)c4c21)C(=O)N(O)C3=O` it is 27.5% (inactive).
On the same count and under the same terms, the same measure for `CCOC(=O)c1c2c(n3ccc(NC(=O)CCN4CCOCC4)cc13)C(=O)c1ncccc1C2=O`: 48% (inactive).
The same measure, in the same setting: the figure for `Oc1ccccc1N=Cc1c(O)ccc2ccccc12` is 97.8% (inactive); for `O=c1ccc2cc3ccccc3cc2[nH]1` it is 105% (inactive); for `O=C(Nc1ccc(Oc2ccc(F)cc2)c(Cl)c1)c1cccnc1` it is 98.6% (inactive).
For `CCCCCCCCCc1cc(CN2CCCCC2)c(O)c(CN2CCCCC2)c1`, the growth is 76.6% (inactive).
On the same count and under the same terms, the figure for `CC/C(Cc1ccccc1)=C(\c1ccc(OCCN2CCCC2)cc1)c1ccc(OC(C)=O)cc1` is 97.8% (inactive).
Same read-out and setting: the same measure for `C=C1CC[C@@H]2[C@](C)(COC(C)=O)[C@H](OC(C)=O)CC[C@@]2(C)[C@@H]1CC(Nc1ccc(S(=O)(=O)Nc2nc(C)cc(C)n2)cc1)C1=CCOC1=O` (stereo partly specified): 62% (inactive); for `COc1ccc2c(c1)C(=O)/C(=C/c1cccc(OCC(=O)Nc3nc4c(s3)CCCC4)c1)O2`: 10.4% (inactive); for `O=C([C@@H](COCc1ccccc1)N1C(=O)[C@@H](N2C(=O)OC[C@@H]2c2ccccc2)[C@H]1/C=C/c1ccccc1)N1CCC(CCN2CCCCC2)CC1`: 98.6% (inactive).
Still for that read-out and setting: the same measure for `O=c1[nH]c(-c2ccccn2)nc2sc3c(c12)CCCCC3`: 36.1% (inactive).
On to `NC1=CC(=O)C(=O)c2ccccc21`, for which the growth is 64.2% (inactive).
As to `CN1CCOCCOCCOc2ccccc2NC(=O)c2nc(cnc2N)-c2ccc(cc2)S1(=O)=O`, the growth is 64% (inactive).
On to `COc1ccc(S(=O)(=O)NCCCNc2nccc(-c3c(-c4cccc(N)c4)nc4sccn34)n2)cc1`, for which the growth was 93.5% (inactive).
Take `COc1ccccc1N1CCN(CCn2c(=O)c3c(c4ccccc4n3C)n(C)c2=O)CC1`: the growth is 85% (inactive).
With `COc1cnc2c(c1)C(=O)c1c-2n(CCCBr)c(=O)c2cc([N+](=O)[O-])ccc12`, the growth was 2.09% (active).
On to `O=C(C[C@@H](C(=O)NCc1cccc(C(F)(F)F)c1)N1C(=O)[C@@H](N2C(=O)OC[C@@H]2c2ccccc2)[C@H]1/C=C/c1ccccc1)NC1CCN(Cc2ccccc2)CC1`, for which the growth is 83.7% (inactive).
Still for that read-out and setting: the same measure for `CCCCCCNC(=O)Oc1ccc(/C(=C(\C)c2ccccc2)c2ccc(OCCN(CC)CC)cc2)cc1`: 63.5% (inactive); for `CC#CC#Cc1cccc(=O)o1`: 65.8% (inactive); for `CCCCCCCCCCCCNC(=O)[C@H]1CSC(c2ccc(OC)c(F)c2)N1` (stereo partly specified): -51.1% (active).
Take `O=C(CN1CCN(c2cc3c(cc2F)c(=O)c(C(=O)N/N=C/c2ccccc2)cn3C2CC2)CC1)N/N=C\c1ccccc1`: the growth is 73.9% (inactive).
With `CNc1nc(C)c(-c2nc(Nc3cccc(S(N)(=O)=O)c3)ncc2F)s1`, the growth is 8.76% (active).
Same read-out and setting: the same measure for `CC1=CC(=O)CC(C)(C)[C@@]1(O)/C=C/[C@@H](C)O`: 90.1% (inactive).
As for `CC(=O)Nc1ccc2c(c1)c(NC(C)=O)nn2C(=O)Nc1ccc(Cc2ccccc2)cc1`, the growth is 71.8% (inactive).
For the compound `Cn1c2ccccc2c2c3c(c4c5ccccc5[nH]c4c21)C(=O)N(N)C3=O`, the growth was 66.7% (inactive).
In the case of `COc1cc(OC)c(/C=C/C(=O)c2c(OC)cc(OC)cc2OC)c(OC)c1`, the growth was 17.6% (inactive).
Still for that read-out and setting: the same measure for `CCCCCCCCCCCCCCCCCCNC(=O)[C@H]1CSC(c2ccc(OC)c(F)c2)N1` (stereo partly specified): -22.8% (active); for `O=C1c2cc3c(cc2-c2c1c1cc(Cl)c(Cl)cc1c(=O)n2C[C@H](O)CO)OCO3`: -20.2% (active); for `COc1cc2nc3cc([N+](=O)[O-])ccc3c(NCCCNCC(C)(C)O)c2cc1OC`: -45% (active).
Still for that read-out and setting: the figure for `CC(C)C1=C[C@@]23CC[C@@H]4[C@](C)(CCC[C@@]4(C)C(=O)OCC#CCN4CCCC4)[C@H]2C[C@@H]1[C@H]1C(=O)OC(=O)[C@H]13` is 115% (inactive).
Same read-out and setting: the figure for `CN(C)c1ccc(/C=C(\C#N)c2nc3ccccc3s2)cc1` is 99.5% (inactive); for `COc1ccc(Cl)cc1Nc1nc(C(F)(F)F)ccc1C(=O)N/N=C/c1cccnc1` it is 42% (inactive).
`CC(=O)C1=C(O)C=C2Oc3c(C(=O)/C=C/c4ccccc4)c(O)c(C)c(O)c3[C@]2(C)C1=O`: the growth was 14% (inactive).
Consider `Cn1c(=O)c2c(ncn2CC[N+](C)(C)C)n(C)c1=O`, for which the growth was 105% (inactive).
Same read-out and setting: the figure for `OC(c1cc(-c2ccccc2)nc2ccc(Cl)cc12)C1CCCCN1` (stereo unspecified) is 33.1% (inactive).
